Hit rate of the full screen: of about 360,000 compounds, about 3,000 (0.83%) were called active. Rule as the data show it: active = inhibition above about 50%; inactive = the rest. For the sample, actives were picked, then their nearest neighbours and some compounds at random.
molecular target: DNA (cytosine-5)-methyltransferase 1 (Homo sapiens) (UniProt P26358); assay: inhibition of DNA methyltransferase DNMT1 – biochemical, molecular beacon, fluorescence, HinP1I cleavage, uHTS, primary screen (AID 588458); conditions: at 10 µM, active compounds read high
Sequence (P26358 504-1616 limits assumed): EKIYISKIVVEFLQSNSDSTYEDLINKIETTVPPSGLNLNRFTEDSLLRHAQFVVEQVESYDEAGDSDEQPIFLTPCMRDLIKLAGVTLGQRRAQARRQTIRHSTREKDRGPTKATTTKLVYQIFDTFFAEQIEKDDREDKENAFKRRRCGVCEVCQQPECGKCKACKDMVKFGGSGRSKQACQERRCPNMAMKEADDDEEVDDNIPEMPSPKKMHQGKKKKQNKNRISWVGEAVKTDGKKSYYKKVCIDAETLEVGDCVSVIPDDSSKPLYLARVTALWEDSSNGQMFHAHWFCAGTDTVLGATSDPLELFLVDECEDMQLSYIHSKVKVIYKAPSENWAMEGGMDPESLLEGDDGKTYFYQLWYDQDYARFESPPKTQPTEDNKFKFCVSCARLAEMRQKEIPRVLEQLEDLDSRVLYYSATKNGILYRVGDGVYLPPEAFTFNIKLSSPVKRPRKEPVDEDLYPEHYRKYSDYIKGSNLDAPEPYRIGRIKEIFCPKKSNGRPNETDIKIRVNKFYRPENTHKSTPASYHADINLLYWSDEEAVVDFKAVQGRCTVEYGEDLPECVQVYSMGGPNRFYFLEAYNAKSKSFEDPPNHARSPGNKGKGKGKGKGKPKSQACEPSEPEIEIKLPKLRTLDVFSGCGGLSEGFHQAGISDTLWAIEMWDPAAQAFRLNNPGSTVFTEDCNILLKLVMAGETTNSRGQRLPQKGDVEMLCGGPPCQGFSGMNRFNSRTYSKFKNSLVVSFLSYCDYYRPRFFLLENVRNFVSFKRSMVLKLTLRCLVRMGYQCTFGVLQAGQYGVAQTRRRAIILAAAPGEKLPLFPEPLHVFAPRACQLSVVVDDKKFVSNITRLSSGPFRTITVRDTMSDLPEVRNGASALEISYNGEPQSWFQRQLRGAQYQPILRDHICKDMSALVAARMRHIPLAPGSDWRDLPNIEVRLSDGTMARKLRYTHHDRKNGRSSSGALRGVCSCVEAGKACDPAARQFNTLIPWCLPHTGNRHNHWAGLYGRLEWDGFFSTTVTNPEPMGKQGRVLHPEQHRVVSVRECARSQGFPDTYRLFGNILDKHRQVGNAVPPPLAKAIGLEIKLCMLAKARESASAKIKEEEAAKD

Row | SMILES | inhibition (reported as % activation of signal)
1 | O=C(Nc1nonc1-c1ccc(Cl)cc1)c1ccco1 | 9.05% (inactive)
2 | CCOC(=O)Cc1csc(NC(=O)COc2ccc3c(C)cc(=O)oc3c2)n1 | -0.49% (inactive)
3 | O=S(=O)(Nc1n[nH]c(C(F)(F)F)n1)c1ccccc1 | -0.37% (inactive)
4 | CCc1ccc(NC(=O)CS(=O)CC(=O)NCCCc2ccccc2)cc1 (stereo not given) | 58.9% (active)
5 | Cc1cc(C(=O)N2CCCC2(C)C(=O)O)c(C)o1 (stereo not given) | 8.96% (inactive)
6 | COc1ccc(NC(=O)CN(C)C(=O)c2ccc(COc3ccccc3)o2)cc1 | 1.54% (inactive)
7 | O=C(CSc1nc2ccccc2c(=O)[nH]1)Nc1nc(-c2ccc(Br)cc2)cs1 | 93.2% (active)
8 | O=C(Nc1nnc(SCc2ccccc2Cl)s1)c1cccc([N+](=O)[O-])c1 | -4.99% (inactive)
9 | COc1cccc(CC2(CO)CCCN(Cc3ccc(OC(F)F)cc3)C2)c1 (stereo not given) | 1.47% (inactive)
10 | CCCCc1nc2cc(C(=O)N3CCCCC3CCO)ccc2o1 (stereo not given) | 0.96% (inactive)
11 | Cc1cccc(C(=O)N2CCC(c3nc4ccccc4s3)CC2)c1 | -3.99% (inactive)
12 | COc1ccc(-c2ccc3c(c2)[C@@H]2C[C@H](N(C)S(=O)(=O)c4ccccc4)[C@H]([C@H](C)O)C(=O)N2CC3)cc1 | -4.42% (inactive)
13 | COCCNC(=O)CSc1nc(N)c(NC(=O)c2ccco2)c(=O)[nH]1 | 4.39% (inactive)
14 | COc1ccc(C(=O)OCC(=O)NCCCc2ccccc2)cc1OC | 0.32% (inactive)
15 | O=c1[nH][nH]c(C(F)(F)F)c1C=NCc1ccccc1Cl | -3.13% (inactive)
16 | O=C(NCC(O)c1nc2ccccc2[nH]1)c1ccc(Br)cc1 (stereo not given) | -1.63% (inactive)
17 | O=C(Nc1cccc(F)c1)c1coc(=O)c(Br)c1 | -1.29% (inactive)
18 | CC1=C(C(=O)N2CCOCC2)CC(CC(=O)NCCCN(C)C)C(=O)N1Cc1ccc(C(C)(C)C)cc1 (stereo not given) | 2.88% (inactive)
19 | O=C(c1ccc(CS(=O)(=O)c2ccccc2)o1)N1CCN(c2ccccc2)CC1 | 84.6% (active)
20 | CC(=O)Nc1ccc(S(=O)(=O)Nc2cc(C)cn(Cc3ccc(C)cc3)c2=O)cc1 | -4.47% (inactive)
21 | COc1cc2c(cc1OC)C(Cc1cc(OC)c(OC)cc1[N+](=O)[O-])=NCC2 | -13.1% (inactive)
22 | Cc1c(-c2ccccc2)n[nH]c1C(=O)N=Nc1c(O)[nH]c2ccccc12 | 47.8% (inactive)
23 | c1ccc2c(-c3nn4nnnc4c4ccccc34)cccc2c1 | -1.65% (inactive)
24 | O=C(Nc1nccs1)C1CCN(S(=O)(=O)c2ccc(Cl)c(C(F)(F)F)c2)CC1 | -0.42% (inactive)
25 | COc1ccc(NC(=O)CCn2ccnc2)c(OC)c1 | 78.8% (active)
